Compounds with a hit are over-represented: about 3% of the library has one in this group of screens.
SENP8 block-1 = human SENP8 protease inhibitors, primary screen, biochemical, fluorescence, Nedd8 protein substrate, uHTS; Sentrin-specific protease 8 (Homo sapiens), Q96LD8; recombinant SENP8; inhibition, % at 20 µM; hit rate 0.64% among 360,000; in the data active = inhibition mostly above about 40%, no sharp cut-off; inactive = mostly below about 27%
Target sequence (Q96LD8 whole entry, looked up): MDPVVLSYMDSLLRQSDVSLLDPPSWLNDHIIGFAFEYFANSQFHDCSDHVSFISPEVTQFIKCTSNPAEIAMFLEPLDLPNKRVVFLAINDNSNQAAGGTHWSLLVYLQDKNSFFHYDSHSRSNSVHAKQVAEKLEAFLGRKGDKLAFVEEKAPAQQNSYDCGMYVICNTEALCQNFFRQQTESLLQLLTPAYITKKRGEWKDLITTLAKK
TRAIL sens C8 = viability loss with TRAIL in NB7+C8 cells, primary screen, TRAIL sensitizer project, cell-based, ATPlite luminescence; AID 624354, 2012; hit rate 1% among 360,000; inhibition (viability loss, TRAIL sensitization), % at 10 µM;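 active = compounds causing at least 50% loss of cell viability in the single-dose screen, relative to plate controls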
PPC-1+TRAIL kill = compounds killing PPC-1 cancer cells with TRAIL present, primary screen, TRAIL potentiator project, ATPLite luminescence, uHTS. PPC-1 cells + TRAIL, ATPLite viability luminescence. cell killing (% activity), % at 4 µM or 5 µM. hit rate 0.41% among 220,000. AID 1443, 2008;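 active = cell killing above 50% in the first pass at 4 µM, then a duplicate retest at 5 µM averaging 50% or more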;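 note: plate controls were cells with TRAIL plus DMSO for no effect and medium-only wells lacking cells for full effect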
SENP6 block = SENP6 protease inhibitors, primary screen, biochemical, luminescence, uHTS. Sentrin-specific protease 6 (Homo sapiens), Q9GZR1. Recombinant SENP6 catalytic domain, aminoluciferin luminescence. inhibition, % at 10 µM. hit rate 1.8% among 330,000. AID 2599, 2010;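 active = inhibition above about 50% at the single tested dose, limit read from the data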;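 note: plate controls were DMSO wells with enzyme for no effect and DMSO wells lacking enzyme for full effect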
Target sequence (Q9GZR1 628-1112 limits assumed): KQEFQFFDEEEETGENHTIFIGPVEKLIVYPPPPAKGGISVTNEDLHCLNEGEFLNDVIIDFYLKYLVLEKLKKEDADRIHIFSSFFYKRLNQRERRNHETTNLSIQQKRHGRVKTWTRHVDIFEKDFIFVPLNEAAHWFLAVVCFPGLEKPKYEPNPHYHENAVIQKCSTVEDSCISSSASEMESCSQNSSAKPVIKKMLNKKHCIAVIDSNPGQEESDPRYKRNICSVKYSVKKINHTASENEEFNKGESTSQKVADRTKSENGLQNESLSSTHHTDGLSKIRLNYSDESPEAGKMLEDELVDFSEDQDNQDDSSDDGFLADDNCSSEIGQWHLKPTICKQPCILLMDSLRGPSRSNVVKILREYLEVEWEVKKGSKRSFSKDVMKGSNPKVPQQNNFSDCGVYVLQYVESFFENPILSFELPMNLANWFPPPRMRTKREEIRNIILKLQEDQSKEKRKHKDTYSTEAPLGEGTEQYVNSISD
SENP8 block-2 = SENP8 protease inhibitors, primary screen, biochemical, luminescence | inhibition, % at 10 µM | hit rate 1.2% among 330,000 | purified SENP8, Z-RLRGG-aminoluciferin cleavage; in the data active = inhibition above about 50%
SENP7 block = SENP7 protease inhibitors, primary screen, biochemical, luminescence, uHTS; Sentrin-specific protease 7 (Homo sapiens), Q9BQF6; recombinant SENP7, Z-RLRGG-aminoluciferin luminescence, 40 min; inhibition, % at 5 µM; hit rate 1.5% among 330,000; AID 434973, 2010;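 active = inhibition above about 50% at the single test dose, limit read from the data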;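 note: plate controls were DMSO with enzyme for no effect and no enzyme buffer wells for full effect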
SENP8 conf = SENP8 protease inhibitors, retest, confirmation, biochemical, luminescence, single concentration | shares compounds with SENP7 block | Recombinant SENP8, Z-RLRGG-aminoluciferin luminescence, 60 min | inhibition, % at 12.5 µM | hit rate 40% among 6,200 | AID 488912, 2010;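 active = mean inhibition across replicates above about 50%, limit read from the data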
SENP6 confirm = SENP6 protease inhibitors, confirmation, biochemical, luminescence, single concentration; AID 488915, 2010; shares compounds with SENP7 block; inhibition, % at 12.5 µM; hit rate 58% among 6,200; recombinant SENP6, Z-RLRGG-aminoluciferin luminescence
SENP7 conf = SENP7 protease inhibitors, retest, confirmation, biochemical, luminescence, single concentration. shares compounds with SENP7 block. recombinant SENP7, Z-RLRGG-aminoluciferin luminescence, 40 min. inhibition, % at 12.5 µM. hit rate 69% among 6,200. AID 488917, 2010
Casp3 select = caspase-3 protease inhibitors, confirmation, selectivity assay for SENP inhibitor project, biochemical, single concentration; shares compounds with SENP7 block; purified caspase-3, Z-DEVD-aminoluciferin luminescence, 60 min; inhibition, % at 12.5 µM; hit rate 60% among 6,200; AID 488918, 2010;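 active = mean inhibition above about 50%, limit read from the data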;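 note: plate controls were enzyme with DMSO for no effect and wells without caspase-3 for full effect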
Luc interf = interferes with luciferase luminescence in SENP counter-screen | shares compounds with SENP7 block | Pre-incubated SENP8/Z-RLRGG-aminoluciferin, luciferase luminescence interference | inhibition, % at 12.5 µM | hit rate 39% among 6,200 | AID 488919;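 active = mean inhibition above about 50% when retested at one dose, limit read from the data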;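 note: plate controls were DMSO wells with completed reaction for no effect and substrate without enzyme for full effect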
An asterisk follows results filed as active; / = no result shown.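 Rule for the calls, unless noted: active = mean inhibition above about 50% in the one-dose retest (limit read from the data); inactive = the rest.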

SMILES | SENP8 block-1 | TRAIL sens C8 | PPC-1+TRAIL kill | SENP6 block | SENP8 block-2 | SENP7 block | SENP8 conf | SENP6 confirm | SENP7 conf | Casp3 select | Luc interf
Cc1csc(NC(=O)c2cccn2C)n1 | 8.7 | 14.4 | 30.9 | 82.5* | 75.9* | 91.0* | 76.2* | 75.3* | 95.8* | 93.4* | 83.7*
Nc1nonc1-c1nc2ccccc2n1Cc1ccc(F)cc1Cl | -42.1 | 20.5 | 19.6 | -12.6 | -1.7 | -1.5 | / | / | / | / | /
CC(=O)Nc1ccc(N/C=C/C(=O)c2ccccc2)cc1 | -71.8 | 9.5 | / | 70.2* | 50.4* | 54.6* | 45.3 | 66.0* | 90.4* | 78.2* | 31.3
Cc1ccc(CNc2ncnc3c2cnn3C2CCCCO2)cc1 (stereo not drawn) | 14.0 | 1.3 | / | / | / | / | / | / | / | / | /
Cc1ccc(Nc2ccc(C(=O)O)cc2N)cc1 | / | / | 0.6 | 97.7* | 94.4* | 98.1* | 97.9* | 99.0* | 102.0* | 89.2* | 97.1*
CC(=O)c1ccc(S(=O)(=O)Nc2cccc(-c3ccc(N4CCOCC4)nn3)c2)cc1 | -9.3 | 31.8 | / | 16.4 | -3.2 | -4.3 | / | / | / | / | /
COc1ccc(-c2cc(-c3cc(OC)ccc3O)[nH]n2)cc1 | -14.5 | 15.5 | 21.3 | -1.7 | 26.1 | 45.3 | / | / | / | / | /
O/N=C/c1cccc[n+]1CCCCCC[n+]1ccccc1/C=N/O | 0.2 | 3.4 | / | -8.1 | -1.6 | 1.3 | / | / | / | / | /
CCN(CC)C(=O)C1=C(C)N(Cc2ccc(F)cc2)C(=O)C(CC(=O)NCCCN(C)C)C1 (stereo not drawn) | 2.2 | 1.3 | / | / | / | / | / | / | / | / | /
COc1ccc(Nc2ccc3c(c2)=NC2(CCCCC2)[N+]=3[O-])cc1 | 81.0* | 37.1 | -2.5 | 82.3* | 36.0 | 37.6 | 38.2 | 64.2* | 31.2 | 7.4 | 2.3
COc1ccc(-c2cc(C(=O)N3CCOCC3)no2)cc1 | 9.0 | 51.4* | / | 50.9* | 41.7 | 54.6* | 54.4* | 51.8* | 83.2* | 79.3* | 53.3*
Cc1cc(C(=O)CSc2nc(N)cc(=O)[nH]2)c(C)n1CC1CCCO1 (stereo not drawn) | -1.4 | 3.9 | / | -3.7 | -10.4 | -1.8 | / | / | / | / | /
CC(C)N(C)c1ncnc2c1ncn2[C@H]1CN(Cc2ccc3c(c2)OCO3)C[C@@H](CO)O1 | 20.1 | 6.8 | / | / | / | / | / | / | / | / | /
O=C(CC(=O)Nc1ccccc1[N+](=O)[O-])Nc1ccccc1[N+](=O)[O-] | 17.7 | 8.1 | / | -3.4 | -3.4 | 9.4 | / | / | / | / | /
CCOc1ccc(N2C(=O)C3ON(C)C(c4ccc([N+](=O)[O-])cc4)C3C2=O)cc1 (stereo not drawn) | 18.7 | 10.2 | 13.9 | -12.8 | -1.1 | -3.3 | / | / | / | / | /
COc1ccc([C@H]2C[C@@H](O)[C@H](n3cc(C4CC4)nn3)CN2C(=O)c2cccs2)cc1 | 16.2 | 3.1 | / | / | / | / | / | / | / | / | /
Cc1cccc(Nc2nc(-c3cccs3)cs2)n1 | -9.9 | 8.1 | 5.4 | 90.4* | 88.9* | 81.0* | 7.6 | 96.2* | 101.9* | 76.0* | 86.6*
Cc1ccc2c(c1)N=C(c1ccc(Cl)cc1)CO2 | -269.5 | -6.7 | 3.8 | 96.0* | 95.0* | 98.4* | 83.0* | 82.0* | 85.2* | 80.4* | 56.8*
COc1cccc(-c2ccc(SCc3ccccn3)nn2)c1 | 18.0 | 6.5 | 9.9 | 2.5 | 59.2* | 79.8* | 75.3* | 67.1* | 92.2* | 86.4* | 77.8*
O=C1CCOc2cc(OCc3ccccc3)ccc21 | 8.2 | 6.1 | 15.1 | 94.2* | 88.4* | 94.7* | 93.5* | 94.0* | 100.9* | 93.5* | 92.8*
CC(C)OC(=O)c1ccc(NC(=O)c2ccccc2)cc1 | 24.5 | 12.2 | 21.7 | 35.5 | 15.2 | 29.2 | / | / | / | / | /
COc1cc(C(=O)OCC(=O)Nc2ccccc2)cc2c1OCCO2 | 0.4 | -23.8 | / | / | / | / | / | / | / | / | /
COc1ccc(S(N)(=O)=O)cc1C(=O)OCC(=O)Nc1sccc1C#N | -5.2 | -1.6 | / | -11.0 | -19.7 | -4.7 | / | / | / | / | /
CCN1CCN(CCNC(=O)c2ccc(/C=C3/Sc4ccccc4N(Cc4cccc(Cl)c4)C3=O)cc2)CC1 | -152.3 | 25.9 | -3.3 | -24.5 | -12.8 | 7.6 | / | / | / | / | /
CC(=O)OC(C(=O)Nc1nccs1)c1ccccc1 (stereo not drawn) | 12.7 | -24.6 | / | 0.5 | 5.0 | 0.5 | / | / | / | / | /
SMILES | SENP8 block-1 | TRAIL sens C8 | PPC-1+TRAIL kill | SENP6 block | SENP8 block-2 | SENP7 block | SENP8 conf | SENP6 confirm | SENP7 conf | Casp3 select | Luc interf
Cc1ccc(/C=N\NC(=O)c2csnn2)cc1 | 24.1 | 11.6 | 18.6 | 54.9* | 29.9 | 50.4* | 41.3 | 39.3 | 76.6* | 81.0* | 27.7
O=C(NCCCN1CCOCC1)c1sc2cc([N+](=O)[O-])ccc2c1Cl | 13.4 | 3.2 | 5.2 | 62.4* | 4.9 | -1.5 | -7.7 | -5.3 | -9.4 | 4.5 | 0.1
Cc1cc(O)cc(O)c1/C=N/NC(=O)c1ccc2c(c1)OCCO2 | 8.3 | 24.7 | / | / | / | / | / | / | / | / | /
Cc1nn(CC(=O)O)c(C)c1C | 12.2 | -7.2 | 16.0 | -25.7 | -1.2 | -5.9 | / | / | / | / | /
Nn1c(-c2cccs2)nc2sc3c(c2c1=O)CCCC3 | -408.8 | 40.8 | 28.0 | 89.7* | 71.4* | 58.8* | 30.8 | 69.9* | 90.1* | 60.1* | 27.2
O=C(NCCCN1CCOCC1)c1c(F)c(F)c(F)c(F)c1F | 0.8 | -8.9 | / | 1.7 | 2.2 | -7.8 | / | / | / | / | /
CCn1nc([N+](=O)[O-])c(C(C#N)c2nc3cc(C(F)(F)F)ccc3s2)c(Cl)c1=O (stereo not drawn) | 24.3 | 8.4 | 5.7 | 21.0 | 15.4 | 9.9 | / | / | / | / | /
CCN(CC)c1ccc(/C=C2\C(=N)N3N=C(CC(=O)N4CCOCC4)SC3=NC2=O)cc1 | -59.6 | 7.2 | / | 4.3 | -1.1 | -4.4 | / | / | / | / | /
COc1cc2c(C#N)c(N3CCN(C)CC3)nc(N)c2c(N)n1 | -274.8 | 9.7 | -26.1 | 58.9* | 0.9 | 55.2* | -15.7 | -3.7 | -6.0 | -3.3 | -13.2
Cc1oc2ccc(OCc3cccc(Cl)c3)cc2c1C(=O)O | 20.5 | -8.5 | / | 74.8* | 71.4* | 9.0 | -2.9 | 16.1 | 26.0 | 13.8 | 35.9
COc1ccc(-c2[nH]n(-c3ccc([N+](=O)[O-])cc3)c(=O)c2C=NCc2ccc(F)cc2)cc1 | 10.4 | 6.5 | 13.3 | -1.3 | -4.6 | 3.9 | / | / | / | / | /
Nc1cccc(C(=O)OCC(=O)Nc2cccc3c2C(=O)c2ccccc2C3=O)c1 | 29.5 | -3.0 | 16.8 | -13.4 | -7.6 | 3.4 | / | / | / | / | /
